From PubChem BioAssay (NCI)
Compounds without any hit were thinned out: in the full panel of roughly 79,000, 15% have a hit. The source made the active and inactive calls. Cut-off read from the data, not from the text of the source: active = growth inhibition above about 70%; inactive = the rest.

assay: NCI Yeast Anticancer Drug Screen. Data for the sgs1 mgt1 strain (AID 161);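 note: 0% = growth of cultures given vehicle only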; conditions: S. cerevisiae sgs1 mgt1 strain, at 50.0 µM, hits give high values
Outline: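 Genetically altered yeast, compound exposure, growth inhibition relative to vehicle.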

Q: For `CSc1nc(N(C)C)c2[nH]c(C)nc2n1`, which growth inhibition is on record?
A: -6.55% (inactive)

Q: With `C=C1C(=O)O[C@@H]2[C@H]1CC[C@H](C)[C@@H]1CCC(=O)[C@@]21C` as the compound, how does the growth inhibition read?
A: 3.35% (inactive)

Q: With `Cc1ccc(S(=O)(=O)N2CCC(C(=O)O)(c3ccccc3)CC2)cc1` as the compound, how does the growth inhibition read?
A: -35.4% (inactive)

Q: Which growth inhibition does the source give for `O=C1c2ccccc2CN1c1ccc(O)cc1` here?
A: -14.8% (inactive)

Q: For `O=[N+]([O-])c1ccc(N2CCN=N2)cc1`, which growth inhibition is on record?
A: -15.2% (inactive)

Q: With `CCN1C(=O)C(=O)C(CC)(CC)C1=O` as the compound, how does the growth inhibition read?
A: -7% (inactive)

Q: Which growth inhibition does the source give for `FC1(F)ON2CCc3ccccc3C2[C@H]1c1ccccc1` (stereo partly specified) here?
A: 10.2% (inactive)

Q: With `N#CC(c1ccccc1)C1CCCCC1` (stereo unspecified) as the compound, how does the growth inhibition read?
A: -4.95% (inactive)

Q: Which growth inhibition does the source give for `CCN(CC)CCNC(=O)c1ccc(NCN2C(=O)NC(c3ccccc3)(c3ccccc3)C2=O)cc1` here?
A: 8.45% (inactive)

Q: With `O=c1c2c(no[n+]2[O-])c2ccccc2n1-c1ccccc1` as the compound, how does the growth inhibition read?
A: 92.4% (active)

Q: For `CC(=O)OCC1OC(n2cccnc2=O)C(OC(C)=O)C1OC(C)=O` (stereo unspecified), which growth inhibition is on record?
A: 2.25% (inactive)

Q: Which growth inhibition does the source give for `OC(CC1CCCC(CC(O)c2ccccc2)N1CCc1ccccc1)c1ccccc1` (stereo unspecified) here?
A: 22.4% (inactive)

Q: For `Cc1c(-c2ccc(Cl)cc2)n[nH]c1-c1[nH]nc(-c2ccc(Cl)cc2)c1C`, which growth inhibition is on record?
A: -26.1% (inactive)

Q: With `N=c1sc2ccccc2n1CC(=O)O` as the compound, how does the growth inhibition read?
A: -13.3% (inactive)

Q: Which growth inhibition does the source give for `CCOc1ccc(Cc2ccc3c(c2)OCO3)cc1C` here?
A: -7.55% (inactive)

Q: With `Cc1cc(O)c(C(C)C)cc1N=O` as the compound, how does the growth inhibition read?
A: 18.5% (inactive)

Q: Which growth inhibition does the source give for `CCC(=O)OCCSCCOC(=O)CC` here?
A: -6.4% (inactive)

Q: For `C[Si](C)(C)CN=P(c1ccccc1)(c1ccccc1)c1ccccc1`, which growth inhibition is on record?
A: -19.2% (inactive)

Q: For `CC(=O)Oc1cccc(/C=C/C(=O)O)c1`, which growth inhibition is on record?
A: 22.9% (inactive)

Q: For `CCCCOC1NC(=O)NC(=O)C1(F)C(=O)OCC` (stereo unspecified), which growth inhibition is on record?
A: 5.45% (inactive)

assay: NCI Yeast Anticancer Drug Screen. Data for the cln2 rad14 strain (AID 165);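 note: 0% = growth equal to vehicle treated cultures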; conditions: S. cerevisiae cln2 rad14 strain, at 50.0 µM, hits give high values
Outline: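 Growth of compound-exposed yeast (cln2 rad14 genotype) measured and expressed as inhibition relative to vehicle.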

Q: With `CCOC(=O)c1csc(N)n1` as the compound, how does the growth inhibition read?
A: -39.6% (inactive)

Q: For `CS/C(=C\c1ccc2ccccc2[n+]1C)N1CCN(CCCO)CC1`, which growth inhibition is on record?
A: -20.6% (inactive)

Q: Which growth inhibition does the source give for `COc1ccc(Cc2ccc(OC)c3ccccc23)c2ccccc12` here?
A: -30.9% (inactive)

Q: With `Cn1c(N(CCO)CCO)cnc1[N+](=O)[O-]` as the compound, how does the growth inhibition read?
A: -16.4% (inactive)

Q: With `Cc1cc(S(=O)(=O)NC(=NCC(=O)NN)NN)c(S)cc1Cl` as the compound, how does the growth inhibition read?
A: -6.95% (inactive)

Q: For `C=CCN1C(=O)c2ccccc2C1=O`, which growth inhibition is on record?
A: 6.85% (inactive)

Q: For `OCC1OC(n2ncc3c(Nc4ccccc4)ncnc32)C(O)C1O` (stereo unspecified), which growth inhibition is on record?
A: -5.7% (inactive)

Q: For `COc1ccc([N+](=O)[O-])c(OC)c1`, which growth inhibition is on record?
A: 17.2% (inactive)

Q: For `O=C1C(=O)c2ccccc2C(O)=C1CC=C(Cl)Cl`, which growth inhibition is on record?
A: -33.1% (inactive)

Q: Which growth inhibition does the source give for `CC(=O)SCC(C)CCl` (stereo unspecified) here?
A: -3.15% (inactive)

Q: With `Cc1ccnc(N=C(N)Nc2cc(C)ccn2)c1` as the compound, how does the growth inhibition read?
A: 11.2% (inactive)

Q: Which growth inhibition does the source give for `Nc1c(Cl)ncnc1Cl` here?
A: -0.65% (inactive)

Q: Which growth inhibition does the source give for `CCOC(=O)C1OC1(C)c1ccc(Cl)cc1` (stereo unspecified) here?
A: 5.25% (inactive)

Q: With `CCC(=O)Oc1cc(C(C)(C)C)c(OC(=O)CC)cc1C(C)(C)C` as the compound, how does the growth inhibition read?
A: 12.3% (inactive)

Q: For `COc1cc(Cc2cc(OC)c(OC)c(OC)c2)ccc1O`, which growth inhibition is on record?
A: -2.6% (inactive)

Q: With `O=C(O)C(Nc1ccccc1)c1ccccc1` (stereo unspecified) as the compound, how does the growth inhibition read?
A: -21.9% (inactive)

Q: With `COc1cc2nccnc2c(N)c1OC` as the compound, how does the growth inhibition read?
A: -1.7% (inactive)

Q: For `CC(C)CC(O)CC(C)C`, which growth inhibition is on record?
A: 28.4% (inactive)

Q: For `N#CCCCCCCC(N)=O`, which growth inhibition is on record?
A: -1.25% (inactive)

Q: For `CCOP(=O)(OCC)/C(C#N)=C/c1cnc(-c2ccccc2)[nH]1`, which growth inhibition is on record?
A: 16.1% (inactive)

Q: For `CSc1nc(N(C)C)c2[nH]c(C)nc2n1`, which growth inhibition is on record?
A: 36.6% (inactive)

Q: For `C=C1C(=O)O[C@@H]2[C@H]1CC[C@H](C)[C@@H]1CCC(=O)[C@@]21C`, which growth inhibition is on record?
A: 13.8% (inactive)

Q: With `Cc1ccc(S(=O)(=O)N2CCC(C(=O)O)(c3ccccc3)CC2)cc1` as the compound, how does the growth inhibition read?
A: -88.5% (inactive)

Q: Which growth inhibition does the source give for `O=C1c2ccccc2CN1c1ccc(O)cc1` here?
A: 20.9% (inactive)

Q: With `O=[N+]([O-])c1ccc(N2CCN=N2)cc1` as the compound, how does the growth inhibition read?
A: 2.35% (inactive)

Q: Which growth inhibition does the source give for `CCN1C(=O)C(=O)C(CC)(CC)C1=O` here?
A: -8.25% (inactive)

Q: For `FC1(F)ON2CCc3ccccc3C2[C@H]1c1ccccc1` (stereo partly specified), which growth inhibition is on record?
A: 10% (inactive)

Q: With `N#CC(c1ccccc1)C1CCCCC1` (stereo unspecified) as the compound, how does the growth inhibition read?
A: -4.3% (inactive)

Q: With `CCN(CC)CCNC(=O)c1ccc(NCN2C(=O)NC(c3ccccc3)(c3ccccc3)C2=O)cc1` as the compound, how does the growth inhibition read?
A: 26.3% (inactive)

Q: For `O=c1c2c(no[n+]2[O-])c2ccccc2n1-c1ccccc1`, which growth inhibition is on record?
A: 86% (active)

Q: With `CC(=O)OCC1OC(n2cccnc2=O)C(OC(C)=O)C1OC(C)=O` (stereo unspecified) as the compound, how does the growth inhibition read?
A: 7.8% (inactive)
